The record followed here is the supplement of paper PMC7866885, “A novel bicyclic 2,4-diaminopyrimidine inhibitor of Streptococcus suis dihydrofolate reductase” (PeerJ, 2021).

± gives the standard deviation.

The subject of the test is Streptococcus suis HE06. As to the kind of experiment: percent growth relative to DMSO control; higher = less growth inhibition. The settings on record: 10 µM; incubation time 18 h. On the procedure:
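CLSI broth microdilution: 5x10^4 CFU of Streptococcus suis (strain P1/7 or HE06) incubated with 10 µM Pathogen Box compound in cation-adjusted Mueller Hinton broth, 37 °C, 5% CO2, 18 h. Growth read as OD600 and expressed as percent of the DMSO-treated control (100%); mean ± SD of three independent experiments.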
Molecule `COc1cccn2c(C(=O)N3CCCCC3)c(C(F)(F)F)nc12` came in with a percent growth of 111 ± 22%.

As to `Cc1ncc(-c2ccnc(Nc3ccc(S(C)(=O)=O)cc3)n2)n1C(C)C`, the percent growth was 89.7 ± 4.3%.

Consider `CC1COC2(CCN(c3nc(=O)c4cc(C(F)(F)F)cc([N+](=O)[O-])c4s3)CC2)O1` (stereo not drawn), for which the percent growth is 80.1 ± 1.6%.

On to `NC(=O)c1cc(Br)ccc1OCCOc1ccccc1`, for which the percent growth worked out at 85.2 ± 9.9%.

Take `COCC(C)NC(=O)CSc1ncnc2sc(-c3ccccc3)cc12` (stereo not drawn): the percent growth is 95.4 ± 33%.

For the molecule `Clc1cccc(CO[C@H]2CCc3ccccc3[C@@H]2n2ccnn2)c1`, the percent growth came out at 97.4 ± 3.9%.

In turn, `Cc1cccc(-c2nc(Nc3ccncn3)c3sccc3n2)n1` came in with a percent growth of 0.0155 ± 0.027%.

Molecule `Clc1cccc(C(c2ccc(CN3CCNCC3)cc2)n2ccnc2)c1` (stereo not drawn) showed a percent growth of 96.6 ± 38%.

For `CN1CCN(c2nccc3[nH]c(-c4cccc(F)c4)cc23)CC1`, the percent growth was 97.4 ± 6.1%.

In the case of `CCS(=O)(=O)N(Cc1ccco1)Cc1cc2ccc(C)cc2nc1O`, the percent growth came to 90.6 ± 1.9%.

As for `COc1ccccc1CNC(=O)c1cc(C2CC2)nc2c1cnn2C(C)C`, the percent growth stood at 81.6 ± 10%.

Molecule `Cc1cc(NCCc2ccccc2)nc(NC(=N)Nc2ccc(Cl)cc2)n1` came in with a percent growth of 148 ± 68%.

In turn, `CCOC(=O)NC(=O)c1ccsc1NC(=O)c1nc2ccccc2s1` came in with a percent growth of 0.167 ± 0.2%.

Turning to `COc1ccc(CN2CCOc3ccc(C(C)(O)CN(C)C)cc3C2)cc1C` (stereo not drawn), the percent growth came to 103 ± 14%.

In turn, `CC(C)(C)C(=O)N(CCCCCCN1C[C@H](O)[C@@H](O)[C@H](O)[C@H]1CO)C1CCCCCC1` displayed a percent growth of 122 ± 27%.

In turn, `Nc1ccc2ncnc(Nc3ccc(OCc4cccc(F)c4)c(Cl)c3)c2c1` gave a percent growth of 111 ± 9.4%.

For `O=C(NCCN1CCCC1)c1cc(NCCN2CCOCC2)nc2ccc(Cl)cc12`, the percent growth was 95.2 ± 4.7%.

As for `Clc1ccc(Cl)c(CO[C@H]2CCCC[C@@H]2n2ccnc2)c1`, the percent growth was determined as 26.2 ± 40%.

On to `CC[C@@H]([C@H](C)O)n1ncn(-c2ccc(N3CCN(c4ccc(OC[C@@H]5CO[C@@](Cn6cncn6)(c6ccc(F)cc6F)C5)cc4)CC3)cc2)c1=O`, for which the percent growth amounted to 76.2 ± 4.8%.

`CS(=O)(=O)Cc1nc2ccccc2oc1=O` displayed a percent growth of 67.6 ± 7.5%.

Regarding `c1ccc(C[C@@H]2CN(c3nccc(Oc4ccc(-n5ccnc5)cc4)n3)CCN2)cc1`, the percent growth was found to be 93.3 ± 12%.

On to `O=C(Nc1ccccc1-c1nc2c(C(=O)O)cccc2o1)c1ccccc1`, for which the percent growth is 68.4 ± 14%.

`CCc1ccc([C@@H]2C[C@H](C(F)(F)F)n3ncc(C(=O)NCc4ccc(OC)cc4)c3N2)cc1` showed a percent growth of 92.3 ± 12%.

`O=C(Nc1ccc(C(F)(F)F)c(C(F)(F)F)c1)c1cc(Cl)ccc1O` registered a percent growth of 0%.

The molecule `Nc1cccnc1Nc1ccc(Cl)cc1` showed a percent growth of 94.6 ± 4.4%.

Molecule `CC(=O)NCC1CN(c2ccc(-c3ccc(CNCc4cn[nH]n4)cc3)c(F)c2)C(=O)O1` (stereo not drawn) displayed a percent growth of 0.542 ± 0.94%.

`COc1cc(Br)cc2cc(C(=O)Nc3cccc(C(F)(F)F)c3)c(=O)oc12`: the percent growth was found to be 116 ± 26%.

`COc1cccc(NC(=O)c2c(NC(=O)c3cccnc3)sc3c2CCC3)c1` returned a percent growth of 98.2 ± 24%.

Regarding `Cc1cc(OCC(=O)Nc2ccc(C(C)C)cc2)n(C)c(=O)c1C#N`, the percent growth turned out to be 99.6 ± 7.3%.

The molecule `O=C(NCCc1c[nH]c2ccccc12)c1cc2ccccc2oc1=O` yielded a percent growth of 104 ± 6%.

Take `O=C(c1ccc(F)cc1)N(CCNc1ccccc1)c1ccccc1`: the percent growth came to 106 ± 17%.

As to `Cc1cc(Nc2ccncc2)n2nc(C)c(-c3ccccc3Cl)c2n1`, the percent growth was determined as 73.9 ± 22%.

For the molecule `Cc1nnc(NC(=O)c2cn(-c3ccccc3)nc2-c2ccccc2C)o1`, the percent growth turned out to be 0.31 ± 0.38%.

Molecule `C[C@H]1COc2c(N3CCN(C)CC3)c(F)cc3c(=O)c(C(=O)O)cn1c23` returned a percent growth of 1.93 ± 0.63%.

Regarding `COc1cc(C2=NCCN2)ccc1-c1cn(-c2cccc(C3=NCCN3)c2)nn1`, the percent growth came out at 82.9 ± 23%.

Take `CO[C@H]1/C=C/O[C@@]2(C)Oc3c(C)c(O)c4c(O)c(/c(=C/NN5CCN(C)CC5)c(O)c4c3C2=O)=N\C(=O)/C(C)=C\C=C/[C@H](C)[C@H](O)[C@@H](C)[C@@H](O)[C@@H](C)[C@H](OC(C)=O)[C@@H]1C`: the percent growth is 4.41 ± 2.2%.

In the case of `Cc1ccc(NC(=O)c2cc(S(=O)(=O)NC(C)(C)C)ccc2C)nc1`, the percent growth stood at 207 ± 200%.

`CNc1cc(C)nc(C2CN(C(=O)c3n[nH]c4ccccc34)CCO2)c1` (stereo not drawn) had a percent growth of 89.6 ± 5.4%.
